Assay outcomes: PubChem BioAssay, National Center for Advancing Translational Sciences (NCATS)
Hits are enriched below; roughly 6.6% of the tested compounds scored in any of these assays.
SW480 rerep – induces DNA re-replication in SW480 colon adenocarcinoma cells; Potency, µM (top dose mostly 46.1 µM), inactives show at the highest dose re-replication activation, hits mostly activators; AID 624297; SW480 DNA re-replication, Hoechst DNA content imaging, 48 h; actives 1.8% (n = 340,000); further: % of control where 0% means no effect; nearly all actives have a fitted effect of over 55% in size
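Hoechst fluorescence of nuclei (405 nm excitation, 500-530 nm emission) measured by plate-scanning imager after 48 hr compound exposure at 37 C; re-replication scored as increased number of nuclei with elevated intensity.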
MCF10A rerep – DNA re-replication induction in MCF 10a cells; MCF 10A DNA re-replication, Hoechst nuclear intensity, 48 h; Potency, µM (series often up to 46.1 µM), for the others: at the top dose activity, positive = re-replication, actives largely listed as activators; actives 2.9% (n = 350,000); further: % of control where 0% means no effect; nearly all actives have a fitted effect of over 50% in size
KB-3-1 tox – KB-3-1 parental cell cytotoxicity. actives 1.4% (n = 400,000). KB-3-1 viability, CellTiter-Glo ATP luminescence, 72 h. Potency, µM (titrated, usually from 46.1 µM), actives largely listed as cytotoxic; further: on the % scale 0 is the no-effect control and ±100 the full control effect; nearly all actives have a fitted effect of over 60% in size
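Parental KB-3-1 adenocarcinoma cells in phenol-red-free DMEM with 10% FBS were pin-treated with compounds at several concentrations, incubated 72 h at 37 °C, and viability read by CellTiter-Glo luminescence; concentration-effect curves were fitted after normalization.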
RGS4 inh – blocks human RGS4-accelerated GTP hydrolysis; P49798; Transcreener GDP fluorescence polarization, RGS4-accelerated GTP hydrolysis; Potency, µM (highest dose often 114 µM), for inactives: at the top dose activity change, negative = inhibition, hits mostly inhibitors; actives 0.039% (n = 390,000); further: on the % scale 0 is the no-effect control and ±100 the full control effect; nearly all actives have a fitted effect of over 75% in size
Target sequence (P49798 whole entry, looked up): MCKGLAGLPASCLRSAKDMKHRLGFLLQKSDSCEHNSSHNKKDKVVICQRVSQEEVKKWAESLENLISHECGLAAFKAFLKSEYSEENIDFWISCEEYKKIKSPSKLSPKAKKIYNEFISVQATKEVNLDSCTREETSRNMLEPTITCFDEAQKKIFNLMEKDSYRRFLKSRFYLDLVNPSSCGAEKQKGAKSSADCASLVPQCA
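MLSMR compounds (23 nl, pin-transferred) preincubated 10 min at room temperature with a 500nM (2x) first reagent, then RGS4 at 900nM (2x) plus Transcreener GDP mix added; fluorescence polarization (620/688 nm) read before and after 90 min at 30 °C.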
TSG101-PTAP inh – blocks PTAP/TSG101 interaction to inhibit HIV-1 budding; 340,000 tested, under 10 active; Potency, µM (top dose mostly 115 µM), inactives show at the top dose activity change, negative = inhibition, actives largely listed as inhibitors; Fluorescence polarization, FITC-PTAP peptide / Tsg101 binding; Q99816; AID 493005; active means well fitted inhibition curve with a large enough effect in the main read-out, with a control signal flat, not every such curve was filed as active; inconclusive means small, poorly fitted or top-dose-only effect, or effect the other way, or a change in a side signal; inactive means no such curve, though single readings can be large or run the other way; further: % of control where 0% means no effect
Target sequence (Q99816 whole entry, looked up): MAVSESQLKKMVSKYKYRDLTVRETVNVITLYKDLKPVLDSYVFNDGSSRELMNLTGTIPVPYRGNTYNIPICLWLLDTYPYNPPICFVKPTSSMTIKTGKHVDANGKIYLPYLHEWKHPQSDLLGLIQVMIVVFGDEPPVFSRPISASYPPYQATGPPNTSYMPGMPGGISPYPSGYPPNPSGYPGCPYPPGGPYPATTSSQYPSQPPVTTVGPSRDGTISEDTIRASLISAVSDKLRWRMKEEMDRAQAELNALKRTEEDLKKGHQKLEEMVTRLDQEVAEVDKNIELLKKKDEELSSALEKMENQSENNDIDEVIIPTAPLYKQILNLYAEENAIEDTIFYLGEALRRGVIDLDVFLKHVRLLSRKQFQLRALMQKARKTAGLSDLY
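Tsg101 binding domain (10 uM final) was mixed with compound and a FITC-labeled PTAP peptide (50 nM final) in HEPES pH 7.5 buffer with NaCl, Tween 20, EDTA and TCEP; fluorescence polarization was read after 20 min at r.t.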
KB-V1 MDR tox – KB-V1 MDR subline cytotoxicity; KB-V1 MDR cells viability, CellTiter-Glo, 72 h; Potency, µM (top dose mostly 46.1 µM), usual class: cytotoxic; actives 3.4% (n = 400,000); AID 1347076; further: on the % scale 0 is the no-effect control and ±100 the full control effect; nearly all actives have a fitted effect of over 60% in size
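Luminescent ATP read-out (CellTiter-Glo, 10 min) measures survival of drug-selected KB-V1 MDR cells after 72 h, 37 degrees C compound exposure. Medium: phenol-red-free DMEM, 10% FBS. Values from fitted concentration-response curves.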
* hit, by the source's call; i = inactive; ? = inconclusive; . = no result given; ! = a repeat was not active; [ ] = remark or other dose. Unless noted, the call rests on the fitted dose curve; in most records, active means well fitted curve in the direction sought with a large enough effect; inconclusive means small, poorly fitted or top-dose-only effect, or another doubt; inactive means no such curve, though single readings can be large; an effect the other way counts as inactive or inconclusive. Potency means the concentration at half of the fitted maximal effect.

SMILES	SW480 rerep	MCF10A rerep	KB-3-1 tox	RGS4 inh	TSG101-PTAP inh	KB-V1 MDR tox
C=C(C(=O)c1ccccc1)C(CC(=O)c1ccccc1)c1ccccc1 (configuration not stated)	18µM*	9.2µM*	?	-18%	-1%	?
CCOC(=O)c1c(C)[nH]c(C)c1S(=O)(=O)NCCN1CCN(c2cc(Cl)ccc2C)CC1	-6%	0%	16µM*	-25%	3%	?
Cc1ccc2ccccc2[n+]1CCCS(=O)(=O)[O-]	-1%	6%	i	10%	-3%	i
Cc1ccc(NC(=O)CN2CCC(Cc3ccccc3)CC2)cc1S(=O)(=O)N(C)C	12µM*	?	i	8%	0%	?
CN(Cc1ccco1)c1ncnc2ccc(-c3ccc4c(ccn4C)c3)cc12	3.7µM*	?	?	-16%	.	i
COc1ccc2oc(-c3ccc(C)c(NC(=O)c4ccc(N5CCCCC5)c([N+](=O)[O-])c4)c3)nc2c1	.	.	i	-2%	.	i
Nc1c(C(=O)N2CCCC2)sc2nc(-c3ccccc3)ccc12	18µM*	18µM*	i	-30%	0%	i
CCN(CC)S(=O)(=O)c1ccc(N2CCCC2)c(NC(=O)C2=COCCO2)c1	?	-10%	i	-18%	2%	i
CC(C)(C)c1ccc(OCC(=O)N(Cc2ccco2)Cc2ccccc2F)cc1	.	.	.	4%	.	.
CCCCc1ccc(CC(=O)NO)cc1	.	.	i	.	.	i
COc1cc(-c2c(-c3cc(OC)c(OC)c(OC)c3)noc2C)ccc1F	1.3µM*	?	0.33µM*!	-6%	-9%	0.41µM*
CCCC(=O)Nc1nnc(SCc2cc(=O)n3cccc(C)c3n2)s1	.	.	.	-10%	.	.
COc1ccccc1CCNC(=O)c1ccc(NC(=O)N2CC(C)Sc3ccccc32)cc1 (configuration not stated)	.	.	i	-5%	.	i
Cc1ccc(C)c(CSc2nnc(-c3cccs3)n2Cc2ccco2)c1	?	21µM*	i	-36%	2%	18µM*
N#CC(=C1C=CC(=NO)C(Cl)=C1)c1ccc(Cl)cc1	?	?	?	-25%	-3%	?
CCCN(CCC)C(=O)c1nn(C)c2c1CSc1ccc(C)cc1-2	.	.	i	-26%	.	i
O=C(NNc1nc2cc3c(cc2s1)OCCO3)c1ccc(F)cc1	-28%	0.26µM*	?	-29%	-2%	?
CC(C)CNC(=O)COC(=O)c1c2c(nc3ccccc13)/C(=C/c1cccs1)CC2	3.7µM*	3.3µM*	i	-10%	-3%	?
Cc1ccccc1NC(=O)c1sc2nc(-c3ccncc3)ccc2c1N	.	.	i	-49%	.	i
Cc1cc(C)c2c(C)c(C(=O)NCc3ccncc3)oc2c1	-9%	2%	i	0%	3%	?
CC[C@H](CO)Oc1cc(NCc2ccc(Cl)c(Cl)c2)c2ncn(C(C)C)c2c1	18%	21µM*	?	16%	-2%	i
CC1C/C(=C/c2cccn2C)C(=O)/C(=C/c2cccn2C)C1 (configuration not stated)	?	4.6µM*	i	?	?	i
COC(=O)c1sc(NC(=O)COc2cccc3ccccc23)nc1C	-3%	18µM*	i	6%	-3%	?
CCc1nc2ccc(C(=O)NC3CCN(Cc4ccccc4)CC3)cn2c1N(C)Cc1cc2ccccc2s1	.	.	?	.	.	10µM*
Cc1coc2cc3oc(=O)c(CCC(=O)NCc4ccc(Cl)cc4)c(C)c3cc12	.	.	i	4%	.	?
SMILES	SW480 rerep	MCF10A rerep	KB-3-1 tox	RGS4 inh	TSG101-PTAP inh	KB-V1 MDR tox
CC(C)=CCC/C(C)=C/CNC(=O)C[C@H]1C[C@H](C(=O)N(C(C)C)C(C)C)[C@@]2(C)c3[nH]c4ccc(Cl)cc4c3CCN2C1=O	19%	-3%	i	13%	-2%	i
Cc1nc2nc(-c3ccccc3)cn2nc1C	?	11%	i	30%	-3%	21µM*
Cc1cccc(NC(=O)c2sc3nc(-c4ccccc4)cn3c2C)c1C	.	.	.	2%	.	.
COc1cc(OC)c(NC(=O)C(CC(C)C)N2Cc3ccccc3C2=O)cc1Cl (configuration not stated)	.	.	i	-7%	.	i
COc1ccc(N(C(=O)/C=C\C(=O)Nc2ccc(C)cc2)C(C(=O)NCc2ccco2)c2ccc(C)cc2)cc1 (configuration not stated)	.	.	.	2%	.	.
C=CCCC(=O)Nc1nc(C)c(-c2csc(Nc3cc(OC)ccc3OC)n2)s1	23µM*	?	?	-6%	-5%	i
O=C(CN1CCCN(Cc2cccc(F)c2)S1(=O)=O)Nc1ccc2c(c1)OCCO2	.	.	i	10%	.	i
O=C(NCc1ccco1)/C(=C/C=C\c1ccccc1)NC(=O)c1ccc(Br)o1	?	?	?	7%	-8%	4.1µM*
NC(=O)CSc1nc2c(oc3ccccc32)c(=O)n1-c1ccccc1F	.	.	i	-7%	.	i
c1ccc(Oc2c3ccccc3nc3ccccc23)cc1	?	18µM*	?	-53%	1%	?
CCOC(=O)c1[nH]c(C)c(C(=O)NCc2ccc(Cl)cc2)c1C	4%	?	i	-11%	.	23µM*
O=C(NCC(c1cccnc1)N1CCN(Cc2ccccc2)CC1)C(=O)Nc1ccc(Cl)cc1 (configuration not stated)	.	.	i	3%	.	i
COc1ccc(CCNC(=O)c2ccc3c(c2)N(Cc2ccc(F)cc2)C(=O)CS3)cc1OC	.	.	.	23%	.	.
Cc1cccc(C)c1N1CCN(C(=O)Nc2ccc3c(c2)OCCO3)CC1	9%	7%	i	7%	-8%	4.6µM*
CCn1cc(C(=O)NCCCN(C)c2ccccc2)c(=O)c2cc(S(=O)(=O)N(C)C)ccc21	9%	1%	i	-8%	-2%	i
COc1cccc(OC)c1C(=O)NCc1ccco1	.	.	i	.	.	i
CCc1ccc(NC(=O)CSC2=C(C#N)C(c3ccco3)C3=C(CCCC3=O)N2)cc1 (configuration not stated)	?	18µM*	?	?	-8%	?
O=C(Nc1cc(SCCO)cc([N+](=O)[O-])c1)c1ccc(Br)o1	-6%	17%	?	-18%	0%	21µM*
N#Cc1c(-c2ccccc2)cc(-c2ccccc2)nc1SCC(O)CS(=O)(=O)Cc1ccc(Cl)cc1 (configuration not stated)	.	.	i	?	.	i
CCOC(=O)c1cnc(SCc2ccccc2)nc1N	6%	-12%	i	-2%	-3%	?
COc1cc2ccc(C(C)=NNC(N)=S)cc2cc1OC	.	.	i	.	.	?
CCn1c(SCC(=O)N(C(C)C)C(C)C)nnc1-c1cc2ccccc2cc1O	-15%	3%	?	?	-1%	3.7µM*
O=C(O)c1ccc(COc2ccccc2[N+](=O)[O-])o1	-12%	-9%	i	-15%	0%	i
CCNC(=S)NNC(=O)c1cc(Br)cs1	16µM*	3%	i	-5%	1%	i
